The text below walks through data of ChEMBL document CHEMBL3988442, “University of Dundee, Small-Polar-MMV Screening Library” (2021).

SMILES strings stand for the structures. In all, about 69,000 compounds went through this assay and about 950 (1.4%) showed an effect of 50% or more. The full list was thinned out, with strong results kept by preference.

The subject of this test is Mycobacterium tuberculosis. Put plainly: Cornell M. t heat shock assay. Further: in the data most compounds retested in dose-response had high values. Format: functional, organism-based. On the set-up: dose or concentration left out as unconfirmed.
Consider `Cc1nc2ccccc2nc1CN1CCCCC1Cn1cncn1` (stereo not given), for which the “Percent Effect” value turned out to be 12.5%.
For the compound `O=C(O)C(F)(F)F.O=C([C@H]1C[C@H]2OCC[C@H]2N(CC2CCOCC2)C1)N1CCCCO1`, the “Percent Effect” value was -2.02%.
In the case of `O=C(O)C(F)(F)F.O=C(O)C(F)(F)F.O=C1NC2(CCN(Cc3cccs3)CC2)CC1c1ccncc1` (stereo not given), the “Percent Effect” value was -33.96%.
For `CCCN(C(=O)c1ccccn1)c1nc2c(s1)CCc1c-2cnn1C` the value was 103.2%.
The same measure for `CCc1ccc(CN2CCCn3c(nc(Cn4ccnc4)cc3=O)C2)o1.O=C(O)C(F)(F)F.O=C(O)C(F)(F)F`: -19.48%; for `CC(C)n1c2ccccc2c2c1cc(C(=O)N(C)C)n2C(=O)N(C)C`: 11.26%.
For `Cc1ccc(CNC(c2ccccc2)c2nccn2C)cc1C` (stereo not given) the value was 103.6%.
For `Cc1ccc(CNC(C)c2cc(F)ccc2N2CCN(C)CC2)o1` (stereo not given), the “Percent Effect” value was -35.24%.
The same measure for `Cc1nc(NC2CC2)c2c(n1)c(C)nn2C`: -10.52%; for `CS(=O)(=O)NC[C@@H]1OC[C@H]2CN(Cc3ccsc3)CC[C@H]21.O=C(O)C(F)(F)F`: -25.96%.
As to `CSc1ccc(-c2cc(CN)nc3ccnn23)cc1.Cl`, the “Percent Effect” value is given as 4.059%.
Turning to `Cn1cc(N2CCC3(CCN(Cc4nccs4)C3)C2=O)cn1.O=C(O)C(F)(F)F` (stereo not given), the “Percent Effect” value is on record as -0.6336%.
Consider `O=C(NCC(=O)N1CC2(CCCC2)c2c(F)cccc21)C1CC1`, for which the “Percent Effect” value was 55.94%.
The same measure for `O=C(CN1CCCCC1Cn1cncn1)Nc1ccncc1` (stereo not given): -9.468%.
Regarding `CCCC(=O)Nc1ccc2c(c1)C1(CCOCC1)CN2CCOC.O=C(O)C(F)(F)F`, the “Percent Effect” value was 15.62%.
As to `Cc1noc([C@H]2C[C@@H]3CCN(c4nnc(C)s4)C[C@H]3O2)n1.O=C(O)C(F)(F)F`, the “Percent Effect” value amounted to 1.861%.
Turning to `O=C(CN1CCCC(c2ccn[nH]2)C1)Nc1nc2c(s1)CCCC2` (stereo not given), the “Percent Effect” value is 102.5%.
For `Cc1oc(-c2nc(C#N)c(NC3CC3)o2)cc1S(=O)(=O)N1CCCC1` the value was -1.847%.
For the compound `CC(CNCc1ccc(Br)cc1)Oc1ccccn1.Cl` (stereo not given), the “Percent Effect” value stood at -4.228%.
Regarding `COCCC(=O)Nc1ccnn1-c1ccccc1`, the “Percent Effect” value is reported as -7.442%.
`CCc1nc(CNC(C)Cn2cccn2)cs1` (stereo not given): the “Percent Effect” value was found to be 11.1%.
For `CCn1cc(CN(C)S(=O)(=O)c2cnn(CC)c2C)c(C)n1` the value was 95.67%.
The same measure for `N#Cc1ccc(N2CCC3(CC2)CC(N2CCOCC2)CO3)cc1.O=C(O)C(F)(F)F` (stereo not given): 25.96%; for `O=C(NC1CCS(=O)(=O)C1)c1cn(C2CC2)c(=O)c2ccccc12` (stereo not given): 62.62%; for `Cc1ccc(CN2CCC3(CCN(c4cnn(C)c4)C3=O)C2)s1.O=C(O)C(F)(F)F` (stereo not given): -24.12%.
With `Cc1cc(C2CCCN(CC(=O)N3CCc4ccccc43)C2)n[nH]1` (stereo not given), the “Percent Effect” value is given as -11.71%.
Take `Cc1cc(=O)n(CC(=O)NCCC(C)C)c(-c2cccc(Cl)c2)n1`: the “Percent Effect” value is 9.879%.
The same measure for `CN1[C@H](CN2CCCC2)C[C@@H]2CN(C(=O)Cc3ccsc3)CC[C@@H]21.O=C(O)C(F)(F)F.O=C(O)C(F)(F)F`: -7.166%; for `OCCNc1cc(N2CCC(n3cc(C4CCCC4)nn3)CC2)ncn1`: 8.872%.
For `Cn1cc(CNC2CCCOc3c2ccc2ccccc32)cn1` (stereo not given), the “Percent Effect” value is given as 11.28%.
The same measure for `CCN1CCOCC12CCN(C(=O)C1CCCC1)CC2.O=C(O)C(F)(F)F`: -1.07%.
The same measure for `CCOc1ccc(C2C3=C(O)OCC3=Nc3nc(SC)nc(N)c32)cc1` (stereo not given): 5.942%; for `Cc1noc(NC(=O)c2ccc(C#N)cc2)n1`: 69.42%.
For `CCS(=O)(=O)NC[C@]12COC[C@H]1CN(Cc1cccc(OC)c1)C2.O=C(O)C(F)(F)F` the value was -11.48%; for `Cc1ccc(CN2CCC3(CC2)COCCN3S(C)(=O)=O)o1.O=C(O)C(F)(F)F`, 38.18%; for `Cc1noc(CS(=O)(=O)CC(=O)NC(C)c2ccccc2)n1` (stereo not given), 70.08%.
In the case of `O=CO.c1cc2nccc(CC3CCCN(Cc4c[nH]cn4)CC3)c2cn1` (stereo not given), the “Percent Effect” value was -8.502%.
On to `COc1ccccc1CNC(Cc1cccs1)c1nc(C)c(C)s1.Cl` (stereo not given), for which the “Percent Effect” value turned out to be 6.532%.
Turning to `Cc1cnc(C(=O)N2CCC3(CCN3Cc3ccc(F)cc3)C2)cn1.O=C(O)C(F)(F)F` (stereo not given), the “Percent Effect” value is reported as -3.427%.
The same measure for `Cc1nn(CC(=O)Nc2cccc(F)c2)c(N)c1C#N`: 4.908%; for `CCc1nc(CN2CCCN(C(=O)c3cnc[nH]3)CC2)cs1`: 30.64%.
With `O=C(NCCOCCO)c1cccnc1Oc1ccc(Cl)cc1`, the “Percent Effect” value is recorded as 43.92%.
For `COc1ncc(CN2CCCC(c3[nH]ncc3S(C)(=O)=O)C2)cn1` (stereo not given) the value was -20.65%; for `COc1ccc(NC(=O)N2CCCC2c2ccco2)c(OC)c1` (stereo not given), 74.57%; for `COc1cc(C(=O)NS(=O)(=O)c2cc(Cl)sc2Cl)ccc1OC(F)F`, -14.59%.
